# The whole screen tested about 340,000 compounds, of which about 2,100 (0.62%) were called active. The list is a sample of the results. Entries with a potency or affinity are not part of this list. Unmarked numbers belong to inactive results.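 Rule for the calls: active = first-screen hits whose inhibition reached a set limit at any dose in the follow-up dose series; inconclusive = inhibition above the set first-screen limit but never retested; inactive = the rest.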
# Biological target: Rac GTPase-activating protein 1 (Homo sapiens) (UniProt Q9H0H5)
# Sequence (Q9H0H5 whole entry, looked up): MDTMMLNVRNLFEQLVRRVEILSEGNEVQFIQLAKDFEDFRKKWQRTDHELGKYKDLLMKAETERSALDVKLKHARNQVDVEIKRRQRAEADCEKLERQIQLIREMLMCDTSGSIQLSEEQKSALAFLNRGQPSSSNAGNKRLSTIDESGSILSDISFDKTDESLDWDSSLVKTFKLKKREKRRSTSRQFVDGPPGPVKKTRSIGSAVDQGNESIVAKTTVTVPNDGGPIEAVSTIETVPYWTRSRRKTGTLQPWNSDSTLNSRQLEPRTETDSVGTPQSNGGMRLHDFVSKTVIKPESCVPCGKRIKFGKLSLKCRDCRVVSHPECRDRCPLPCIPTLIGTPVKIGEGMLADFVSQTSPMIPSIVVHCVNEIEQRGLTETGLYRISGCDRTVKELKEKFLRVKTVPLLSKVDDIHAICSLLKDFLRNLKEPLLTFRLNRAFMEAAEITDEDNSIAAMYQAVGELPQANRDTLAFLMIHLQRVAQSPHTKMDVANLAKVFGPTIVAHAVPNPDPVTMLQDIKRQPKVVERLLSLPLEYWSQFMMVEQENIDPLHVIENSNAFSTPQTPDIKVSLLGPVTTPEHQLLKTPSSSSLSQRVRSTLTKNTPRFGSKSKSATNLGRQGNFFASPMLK
# Experiment: MgcRacGAP GTPase-activating activity inhibitors, confirmation, biochemical, ADP Hunter fluorescence, primary and confirmatory (AID 624330);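 note: fluorescence reports GDP produced by GAP-driven GTP hydrolysis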
# Conditions: MgcRacGAP-stimulated Rac1 GTP hydrolysis, at 30 µM, hits give high values, GST-tagged Rac1 F28L mutant substrate
row,Structure (SMILES),inhibition [%]
1,CCOC(=O)c1cc(NC(=O)C2C3C=CC(O3)C2C(=O)O)cc(C(=O)OCC)c1 (stereo unspecified),6.71
2,CN1CCN(S(=O)(=O)c2ccc(Oc3cccc(C(F)(F)F)c3)nc2)CC1,9.66
3,O=c1c(Br)c(N2CCCCC2)cnn1-c1ccccc1,3.03
4,CCc1cc(=O)oc2cc(OCC(=O)NCCN3CCOCC3)c(Cl)cc12,0.13
5,Cc1c(Cl)cccc1Nc1ccccc1C(=O)O,3.44
6,CCOc1ccc(Nc2nc3ccccc3c(=O)s2)cc1,4.2
7,Cc1cc(=O)[nH]c(Nc2cccc(Cl)c2C)n1,3.14
8,Clc1ccccc1Nc1nnc(-c2ccncc2)s1,12.4
9,Cc1ccc(Nc2nc3ccccc3s2)c(C)c1,7.17
10,O=C(c1ccccc1)c1cnc(Nc2ccccc2Cl)s1,8.39
11,CCOC(=O)c1sc(Nc2ccc(OCC)cc2)nc1C,-3.93
12,Cc1ccc(Nc2nc3c(s2)CCC3)c(C)c1,9.23
13,N#CC1(Nc2ccc(S(N)(=O)=O)cc2)CCCC1,2.96
14,Cc1ccc2c(C(=O)CN3CCCCC3)c(C)[nH]c2c1,3.73
15,COC(=O)c1cc(C(=O)Nc2nnc(C3CC3)s2)cc([N+](=O)[O-])c1,11.3
16,O=C(CSc1ccc(Br)cc1)NCC1(N2CCCCC2)CCCCC1,5.48
17,CCC1(CC)NC(=O)N(CC(=O)OC(C)C(=O)Nc2ccccc2OC)C1=O (stereo unspecified),1.87
18,COc1ccc(N2CCN(C(=S)Nc3cccc(C)c3)CC2)cc1,14.2
19,CCc1cccc(C)c1NC(=S)NCC1CCN(c2ccc(OC)cc2)C1 (stereo unspecified),26.6
20,CCc1ccc(NC(=O)NCC2CCN(c3ccc(OC)cc3)C2)cc1 (stereo unspecified),10.4
21,COc1ccc(N2CCC(CNC(=S)Nc3c(C)cc(C)cc3C)C2)cc1 (stereo unspecified),23.7
22,CCOc1ccc(NC(=O)NCC2CCN(c3ccc(OC)cc3)C2)cc1 (stereo unspecified),5.23
23,COc1ccc(N2CCC(CNC(=O)Nc3ccc(Cl)cc3)C2)cc1 (stereo unspecified),23.3
24,COc1ccc(C(=O)N2CCC(CCC(=O)Nc3cccc(C)c3)CC2)cc1,5.31

row,Structure (SMILES),inhibition [%]
1,COc1ccc(N2CCC(CNC(=O)Nc3ccc(C)c(C)c3)C2)cc1 (stereo unspecified),36.2
2,COCC(C)n1c(C)cc(C(=O)CN2c3cccc4cccc(c34)S2(=O)=O)c1C (stereo unspecified),6.1
3,O=C(CN(Cc1ccc(Br)cc1)S(=O)(=O)c1ccccc1)NCc1ccccn1,11.6
4,C/C(=N\NC(=O)CSc1nc2ccccc2s1)c1cccnc1,2.25
5,COc1cc(OC)c(NC(=O)CCNS(=O)(=O)c2ccc3c(c2)CC(C)N3C(C)=O)cc1Cl (stereo unspecified),-10.2
6,COc1cc(/C=N/NC(=O)c2c(C)nc3ccc(Cl)cn23)cc(OC)c1OC,0.19
7,COc1ccc(NC(=O)c2ccc(CN3CCc4ccccc4C3)cc2)cc1OC,4.51
8,COc1ccc(C(=O)/C=C/c2ccc(O)cc2)c(O)c1CC=C(C)C,7.57
9,COc1ccc(C(=O)/C=C/c2ccc(O)cc2)c(O)c1C/C=C(\C)CCC=C(C)C,1.5
10,CCCOc1ccc(OCCN2CCCC(C)C2)cc1 (stereo unspecified),20
11,O=C(CSc1ncnc2sccc12)NCc1ccc2c(c1)OCO2,4.24
12,Nc1cccc([N+](=O)[O-])c1,0.03
13,O=[N+]([O-])c1cccc(S(=O)(=O)c2cccc([N+](=O)[O-])c2)c1,4.34
14,CN(C)c1ccc(/C=N/NC(=O)c2ccc3c(c2)OCO3)cc1,16.6
15,Cc1c(F)cccc1NS(=O)(=O)c1ccc2c(c1)n(C)c(=O)c(=O)n2C,-0.09
16,Cc1c(CN2CCC(C(=O)Nc3cccc(-c4cccc(Cl)c4)c3)CC2)cnn1C,11.7
17,Cn1c(SCc2ccccc2)nc2c1c(=O)[nH]c(=O)n2C,-7.97
18,C#CCNC(=O)C1=C[C@@H](C(C)(C)C)C[C@@H](OCc2ccc(CO)cc2)O1,7.54
19,O=c1cc(-c2ccc(O)cc2)oc2cc(O)cc(O)c12,14.4
20,O=c1cc(-c2ccccc2)oc2cccc(O)c12,0.53
21,COc1ccc(-c2cc(=O)c3c(O)cc(O)cc3o2)cc1,-5.2
22,O=c1cc(-c2ccc(O)c(O)c2)oc2ccc3ccccc3c12,2.51
23,COc1cccc(/C=C/C(=O)OCC(=O)Nc2nnc(-c3ccccc3)o2)c1,4.25
24,Cc1c(NC(=O)c2ccc(S(=O)(=O)Nc3ccccc3F)cc2)c(=O)n(-c2ccccc2)n1C,4.66

row,Structure (SMILES),inhibition [%]
1,Cc1c(C=O)c2ccccc2n1CC(=O)N1CCc2ccccc2C1,10.2
2,O=C(CC(c1ccccc1)c1ccccc1O)NCc1ccco1 (stereo unspecified),15.2
3,O=C1c2ccccc2OCOc2ccccc21,2.81
4,O=S1c2ccccc2Oc2ccccc21,-3.3
5,CCCCn1c(CN2C(=O)c3ccccc3C2=O)nc2ccccc2c1=O,4.82
6,CCOC(=O)C1CCCN(S(=O)(=O)c2ccc3ccccc3c2)C1 (stereo unspecified),3.67
7,CCOc1ccc(NC(=O)C(C)NC(=O)c2ccccc2Cl)cc1S(=O)(=O)N1CCCC1 (stereo unspecified),-0.23
8,COC(=O)c1c(NC(=O)CSc2nccn2C)sc(C)c1C,-3.2
9,COc1ccc(CCNC(=O)Cc2ccccc2)cc1OC,10
10,COc1ccc(Cl)cc1NC(=O)CNCC(c1ccccc1)N(C)C (stereo unspecified),21.9
11,Cc1ccc(Cl)cc1NC(=O)CNCC(c1ccccc1)N(C)C (stereo unspecified),30.3
12,CCOC(=O)c1cc(NC(=O)CNCC(c2ccccc2)N(C)C)cc(C(=O)OCC)c1 (stereo unspecified),16.1
13,Cc1cc(NC(=O)CNCC(c2ccccc2)N(C)C)c([N+](=O)[O-])cc1C (stereo unspecified),13.9
14,COc1ccc(CCNC(=O)CSc2ccccc2)cc1OC,-5.12
15,COc1ccc(C)cc1S(=O)(=O)N(C)CC(=O)N1CCC(C(N)=O)CC1,-7.33
16,O=C(CSCC(=O)OCn1nnc2ccccc2c1=O)Nc1ccc(Cl)cc1,7.19
17,CCc1nc(N2CCC3(CC2)OCCO3)c2nnn(Cc3ccccc3)c2n1,0
18,CCCn1c(=NC(=O)CCS(=O)(=O)c2ccccc2)sc2cc(S(N)(=O)=O)ccc21,-5.12
19,CCC(=O)N1CCC(c2ccc(OC)cc2)=N1,1.71
20,CCC(=O)Nc1nnc(S(=O)(=O)N(CC)c2cc(C)cc(C)c2)s1,3.75
21,Cc1ccn2c(NC3CCCC3)c(-c3ccsc3)nc2c1,13.1
22,Cc1ccc2nc(-c3ccncc3)c(NC3CCCC3)n2c1,-17.4
23,O=C(Nc1ccc(Cl)cc1)C1CCN(C(=O)c2cccs2)CC1,6.08
24,Cc1ccc2occ(C(c3nnnn3Cc3ccccc3)N3CCOCC3)c(=O)c2c1 (stereo unspecified),7.16

row,Structure (SMILES),inhibition [%]
1,C=C1CC(C(=O)N/N=C/c2ccccc2)C1,11.8
2,O=C(NN=Cc1ccc(F)cc1)C1CC1,6.86
3,O=C(NN=Cc1ccc(O)cc1)C(=O)NN=Cc1ccc(O)cc1,28.3
4,O=[N+]([O-])c1ccc(C=NNC(=S)NN=Cc2ccc([N+](=O)[O-])cc2)cc1,-0.77
5,O=C(Nc1cccc(NC(=O)c2ccco2)c1)c1ccc2c(c1)OCCO2,2.32
6,O=C(Nc1ccc(NC(=O)c2ccc3c(c2)OCCO3)cc1)c1ccccc1,1.42
7,O=C(NC1CCCCCC1)c1ccc[nH]c1=S,5.17
8,COc1ccc(NC(=O)CSc2nnc3ccc(-c4cccnc4)nn23)c(OC)c1,-2.52
9,O=C1CS/C(=N/N=C/c2ccccc2)N1c1ccc(O)cc1,8.23
10,COc1ccc(/C=N/N=C2\SCC(=O)N2c2c(C)n(C)n(-c3ccccc3)c2=O)cc1OC,5.82
11,COc1ccc(/C=N\N=C2/SC(CC(=O)O)C(=O)N2c2ccc(O)cc2)cc1OC (stereo unspecified),2.46
12,COc1ccc(/C=N\N=C2/SC(CC(=O)O)C(=O)N2c2ccc(O)cc2)cc1 (stereo unspecified),3.73
13,O=C(NCCC1=CCCCC1)C(=O)c1c[nH]c2ccccc12,1.95
14,Cc1ccc(S(=O)(=O)[N-]c2nc3ccccc3nc2-[n+]2cc(C)cc(C)c2)cc1,9.42
15,COc1ccccc1Oc1nnnn1-c1ccc(C(N)=O)cc1,2.99
16,CCn1cc(/C=C(\NC(=O)c2ccccc2F)C(=O)N2CCN(C)CC2)c2ccccc21,19
17,C[C@@H]1CN(S(=O)C(C)(C)C)[C@@H](CCO)/C1=C\CCO (stereo partly specified),8.46
18,Cc1ccc2c(Cl)c(C(=O)Nc3cc(C)on3)sc2c1,4.78
19,Cc1cc(NC(=O)c2ccccc2)no1,5.35
20,Cc1ccc(S(=O)(=O)c2c(COC(=O)c3ccccc3Cl)c(-c3ccccc3)nn2C)cc1,4.7
21,Cc1nc2ccc(NC(=O)CCS(=O)(=O)c3ccc(Cl)cc3)cc2s1,-5.04
22,CC(C)CC1NC(=O)N(CC(=O)Nc2ccc3c(c2)CCC3)C1=O (stereo unspecified),9.25
23,O=C(NCCS(=O)(=O)c1ccc(Cl)cc1)c1ccc(F)cc1,2.29
24,Cc1c(C(=O)Nc2ccc(S(=O)(=O)Nc3ncccn3)cc2)oc2ccc(F)cc12,-2.01

# — PubChem BioAssay AID624330 (Southern Research Specialized Biocontainment Screening …, 2012)
